# Among all 360,000 compounds or so, about 1,500 (0.42%) were called active. This excerpt belongs to a sample that is enriched for actives. Values without a mark were called inactive. Rule as the data show it: active = inhibition above about 8.5%; inactive = the rest.
# System: HIV-1 gp120 / PG9 antibody interaction
# Assay: small molecules engaging PG9 antibody – biochemical, TR-FRET, primary screen (AID 624416)
# Conditions: TR-FRET gp120-PG9 antibody binding; at 6.7 µM; hits give high values
row,SMILES,inhibition
1,CC(C)(C)n1nc(C2CC2)c(Br)c1NC(=O)c1ccccc1F,0.97%
2,CN1C(=O)C2CC(O)C(SC3CC4C(=O)N(C)C(=O)C4CC3O)CC2C1=O (stereo not drawn),0.46%
3,COc1ccc(Sc2ccc(NC(=O)c3cccc(Cl)c3)cc2C#N)cc1,-1.17%
4,COc1ccc(-n2nnnc2SCC(=O)NCc2cccs2)cc1,0.22%
5,Cc1nc(N2CCN(c3ccccn3)CC2)c2c(C)c(C(=O)Nc3ccc(F)c(Cl)c3)sc2n1,-0.31%
6,CC(C)CNc1cccc2c1S(=O)(=O)N[C@H](C)CO2,-0.69%
7,CC(C)(C)c1ccc(S(=O)(=O)NCC2CCN(C(=O)C(=O)c3cc4ccccc4o3)CC2)cc1,-1.81%
8,CCn1c(SCC(=O)Nc2cc(C)ccc2C)nnc1-c1cnccn1,1.97%
9,O=C(COC(=O)c1cccc(Cl)c1)Nc1ccc2[nH]c(=O)[nH]c2c1,0.75%
10,O=C(Nc1c(Cl)c(C2CC2)nn1-c1ccccc1)C(Cl)(Cl)Cl,0.67%
11,O=C(Nc1ccn(Cc2ccccc2F)n1)c1ccc(COc2ccc(Cl)cc2Cl)o1,1.3%
12,C=CCOc1cccc(C2C(C(=O)c3ccc(C)o3)=C(O)C(=O)N2CCCn2ccnc2)c1 (stereo not drawn),11.1% (active)
13,CC(C)C(=O)Nc1cccc(NC(=O)c2ccc([N+](=O)[O-])cc2Cl)c1,-0.82%
14,O=C(N=C1SC2CS(=O)(=O)CC2N1c1ccccc1)c1ccccc1 (stereo not drawn),-0.55%
15,CC(=O)Nc1ccc(Nc2nc3c(S(=O)(=O)c4ccc(C)c(C)c4)nnn3c3ccccc23)cc1,1.78%
16,CCCOc1ccc(C2C(C(=O)c3ccc(C)o3)=C(O)C(=O)N2CCCn2ccnc2)cc1 (stereo not drawn),54.6% (active)
17,O=C1C(=O)N(CCCN2CCOCC2)C(c2ccc([N+](=O)[O-])cc2)/C1=C(\O)c1ccc2c(c1)OCCO2 (stereo not drawn),-1.43%
18,CCOC(=O)c1c(C)[nH]c(C(=O)OCC(=O)c2ccc(OC)cc2OC)c1C,9.16% (active)
19,COc1cc(OC)cc(C(=O)NCCSCc2ccc(Cl)cc2)c1,-1.65%
20,O=C(COc1ccc2c3c(c(=O)oc2c1)CCCC3)NCC(O)c1ccccc1 (stereo not drawn),0.6%
21,O=C(Nc1c(Br)cc2c(c1Br)Cc1cc([N+](=O)[O-])ccc1-2)C(Cl)Cl,17.5% (active)
22,CCn1c(CNC(=O)c2ccco2)nnc1SCC(=O)Nc1cccc(F)c1,-1.17%
23,CC1CCCN(c2cccc3c2S(=O)(=O)N(Cc2ccc(F)cc2)[C@@H](C)[C@H](c2ccccc2)O3)C1 (stereo partly drawn),0.43%
24,O=C(CN1CCCSc2ccccc21)N1CCN(S(=O)(=O)c2cccc(F)c2)CC1,-0.88%
25,Cc1cc(Nc2cccc(C)c2C)n2ncnc2n1,0.14%
26,CC(=NNC(N)=O)c1ccc(Cl)c(-n2cccc2)c1,0.53%
27,COc1ccc(CCNC(=O)C2CCN(c3nn4c(=O)cc(C)nc4s3)CC2)cc1OC,2.38%

row,SMILES,inhibition
1,COC(=O)[C@]12C[C@H](CC(=O)NCc3ccc(C)o3)C(=O)N(CCC3=CCCCC3)C1=C[C@H](C(C)(C)C)O[C@@H]2C,-1.11%
2,O=C1C(=O)N(CCN2CCOCC2)C(c2cccc(Cl)c2)/C1=C(/O)c1ccc2c(c1)OCO2 (stereo not drawn),30.6% (active)
3,C=CC[C@]12C[C@@]3(O[C@H](c4ccc(C(F)(F)F)cc4)N=C3C[C@H](c3ccc(OC)cc3)[C@H]1C)N(C1CCN(Cc3ccccc3)CC1)C2=O,-1.53%
4,COC(=O)C1=C(C)N(Cc2ccc(C(F)(F)F)cc2)C(=NCc2ccc(C(F)(F)F)cc2)NC1c1cccc(Cl)c1 (stereo not drawn),-0.79%
5,CCOC(=O)Cn1c2c(n(-c3ccc(F)cc3)c1=O)C=C(c1ccccc1)[C@@H](C)C(C(=O)N(C)C1CCCCC1)=C2,1.82%
6,COc1ccccc1C(=O)N1O[C@]23C=C[C@]14C[C@@H](O)CC[C@]4(C)C2CC[C@]1(C)[C@@H]([C@H](C)/C=C/[C@H](C)C(C)C)CC[C@H]13 (stereo partly drawn),0.64%
7,Cc1nc2cc(NC(=O)CSc3nc4c(C)cccc4cc3C#N)ccc2s1,16% (active)
8,O=C(CSc1nc(C2CC2)nc2ccccc12)Nc1ccc2c(c1)OCCO2,-1.48%
9,Cc1ccc(C)c(CN2CCC(CNC(=O)C3CCCN(c4ncnc5c4nc4n5CCCCC4)C3)CC2)c1 (stereo not drawn),-0.22%
10,COc1cccc(CNC(=O)[C@H]2CCCN2C(=O)[C@H]2CCCN2C(=O)c2cc(F)cc(F)c2)c1,-0.29%
11,CC(=O)N1C[C@@H](CO)[C@@H](N(C)C(=O)C(C)(C)C)C[C@H]1c1ccccc1Br,0.03%
12,O=C(CN1CCCCCC1)Nc1ccc(S(=O)(=O)N2CCCCC2)cc1,-1.07%
13,CN(C)C(=O)N1CCN(C(=O)[C@@H](Cc2ccccc2)NC(=O)[C@H]2O[C@@H](n3ccc(N)nc3=O)[C@H](O)[C@@H]2O)CC1,-2.32%
14,Cc1cc(OC(=O)NCCc2ccc(F)cc2)ccc1F,0.4%
15,Nc1ncnc2c1ncn2[C@@H]1O[C@H](C(=O)N[C@@H](CCc2ccccc2)C(=O)NCC(=O)N2CCOCC2)[C@@H](O)[C@H]1O,-1.35%
16,O=C(NCc1ccc(Cl)cc1)c1cc2c(nc3sccn32)s1,28.4% (active)
17,COc1cccc(CC(=O)N2CCN(C(=O)C(=O)c3cccc(C(F)(F)F)c3)CC2)c1,0.18%
18,Cc1ccc(-n2c(SCC(=O)NCCC3=CCCCC3)nc3n[nH]c(C)c3c2=N)cc1Cl,35.7% (active)
19,Nc1[nH]c(C(=O)c2ccccc2)c(-c2ccc(Cl)cc2Cl)c1C(=O)c1ccccc1,0.83%
20,COC(=O)C1=C(C)N(Cc2ccccc2C(F)(F)F)C(=NCc2ccc(C(F)(F)F)cc2)NC1c1ccc(F)cc1 (stereo not drawn),-2.66%
21,N#Cc1c(-c2cccs2)nc(SCC(=O)c2ccc(Br)cc2)[nH]c1=O,23.5% (active)
22,COC(=O)[C@]12C[C@H](CC(=O)NCCc3ccccc3OC)C(=O)N(Cc3ccccc3)C1=C[C@H](C(C)C)O[C@@H]2C1CC1,-0.91%
23,Cc1nc(-c2ccccc2)sc1-c1nnc(C2CC2)o1,-1.07%
24,O=C(COc1ccc2c3c(c(=O)oc2c1)CCC3)NC1CCCCC1,-0.41%
25,c1ccc(Cc2ccc(OCCn3ccnc3)cc2)cc1,-0.66%
26,CC1Cc2cc(/C(O)=C3\C(=O)C(=O)N(CCN4CCOCC4)C3c3ccccc3F)ccc2O1 (stereo not drawn),13.2% (active)

# From PubChem BioAssay AID624416 (The Scripps Research Institute Molecular Screening Center, 2012)
